Here are results for 28 compounds from PubChem BioAssay (Tox21).

“And” between values parts separate entries of the source, which are not always exact repeats. Equal entries are not always repeated. Values without a mark were called inactive. Results filed as inconclusive are left out. The source made the active and inactive calls. Unless noted, calls come from the whole dose curve.

Assay [1] can be described thus: qHTS assay to identify small molecule agonists of the sonic hedgehog signaling (Shh) pathway (AID 1259368).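 Note: NIH/3T3-derived 3T3Gli1-Luc cells carrying a stable Gli1-driven firefly luciferase reporter; nearly all actives have a fitted effect of over 15% in size.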 Conditions: NIH/3T3 Gli1-Luc reporter, luciferase, 24 h, active compounds read high; series mostly up to 92.4 µM. Summed up: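 Read-out: firefly luciferase luminescence from a Gli1 response element reporter stably integrated in NIH/3T3-derived 3T3Gli1-Luc cells, measured 30 min at room temperature after reagent addition. Compound exposure lasted 24 hr at 37 C, 5% CO2.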

Assay [2] is described as follows: qHTS assay to identify small molecule agonists of the androgen receptor (AR) signaling pathway in the presence of an antagonist - cell viability counter screen (AID 1259379; active = well fitted curve in the direction sought with a large enough effect in the repeat runs; an effect the other way counts as inactive or inconclusive; note: nearly all actives have a fitted effect of over 25% in size; note: potency is the fitted concentration of half-maximal effect;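 for activity change, negative = cytotoxicity: MDA-kb2 human breast cancer cells carrying an MMTV luciferase reporter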). Conditions: MDA-kb2 viability, CellTiter-Fluor, 16 h; series mostly up to 92.4 µM. In short, it runs like this:
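Viability counter screen: CellTiter-Fluor fluorescence, measured in the same wells as the luciferase read-out. MDA-kb2 cells, 3,000/well, with nilutamide at 3.0uM final and compounds at 15 concentrations, 16 hr at 37C, 0% CO2.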

Assay [3] in a line: qHTS assay to identify small molecule agonists of the estrogen receptor beta (ER-beta) signaling pathway - cell viability counter screen (AID 1259380; active = well fitted curve in the direction sought with a large enough effect in the repeat runs; an effect the other way counts as inactive or inconclusive; note: nearly all actives have a fitted effect of over 30% in size; note: potency is the fitted concentration of half-maximal effect). The settings on record: ER-beta-bla HEK293T viability, CellTiter-Glo luminescence, 16 h; series mostly up to 92.4 µM. In short, it runs like this: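 Luminescence read-out (CellTiter-Glo, 30 min, room temp) taken in the same wells as the beta-lactamase reporter assay; ER-beta-UAS-bla HEK293T cells exposed to DMSO-dissolved compounds for 16 hr at 37C in 2% charcoal-stripped FBS medium.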

A short description of assay [4]: qHTS assay to identify small molecule antagonists of the estrogen receptor beta (ER-beta) signaling pathway - cell viability counter screen (AID 1259382; active = well fitted curve in the direction sought with a large enough effect in the repeat runs; an effect the other way counts as inactive or inconclusive; note: nearly all actives have a fitted effect of over 55% in size; note: potency is the fitted concentration of half-maximal effect). Conditions: ER-beta-UAS-bla HEK293T viability, CellTiter-Glo luminescence, 16 h; series mostly up to 92.4 µM. In short, it runs like this: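 Luminescent ATP read-out (CellTiter-Glo, 30 min, RT) taken in the same wells as the bla reporter assay. HEK293T ER-beta-UAS-bla cells in 2% charcoal-stripped FBS were exposed to compounds with 1nM E2 for 16 hr at 37C.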

Assay [5] in a line: qHTS assay to identify small molecule agonists or antagonists of the thyroid stimulating hormone receptor (TSHR) signaling pathway - wild type cell line counter screen (AID 1259384). Conditions: HEK293 wild type, cAMP HTRF counter-screen, active compounds read high; series mostly up to 92.4 µM. Summed up:
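Wild-type Hek293 cells, 800/well, 18 h at 37C, then compound with Ro20-1724 for 30 min RT. cAMP by HTRF (cAMP-d2/anti-cAMP cryptate), 1 h RT, fluorescence read. 15 concentrations, triplicates.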

For assay [6], the target named is Estrogen receptor beta (Homo sapiens) (UniProt Q92731). The assay can be described thus: qHTS assay to identify small molecule agonists of the estrogen receptor beta (ER-beta) signaling pathway (AID 1259377; active = well fitted activation curve with a large enough effect in the signal ratio in the repeat runs, not every such curve was filed as active; the % refers to the signal ratio). Conditions: ER-beta-UAS-bla HEK293T, beta-lactamase FRET ratio, 16 h; series mostly up to 42.5 µM. Summed up: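 Ratiometric beta-lactamase FRET read-out came after 2 h substrate loading at room temperature. It followed 16 h compound treatment at 37C of GripTite HEK293T cells carrying a UAS-bla reporter, plated in 2% charcoal-stripped FBS medium.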
Chain of Estrogen receptor beta (Homo sapiens) (Q92731 whole entry, looked up): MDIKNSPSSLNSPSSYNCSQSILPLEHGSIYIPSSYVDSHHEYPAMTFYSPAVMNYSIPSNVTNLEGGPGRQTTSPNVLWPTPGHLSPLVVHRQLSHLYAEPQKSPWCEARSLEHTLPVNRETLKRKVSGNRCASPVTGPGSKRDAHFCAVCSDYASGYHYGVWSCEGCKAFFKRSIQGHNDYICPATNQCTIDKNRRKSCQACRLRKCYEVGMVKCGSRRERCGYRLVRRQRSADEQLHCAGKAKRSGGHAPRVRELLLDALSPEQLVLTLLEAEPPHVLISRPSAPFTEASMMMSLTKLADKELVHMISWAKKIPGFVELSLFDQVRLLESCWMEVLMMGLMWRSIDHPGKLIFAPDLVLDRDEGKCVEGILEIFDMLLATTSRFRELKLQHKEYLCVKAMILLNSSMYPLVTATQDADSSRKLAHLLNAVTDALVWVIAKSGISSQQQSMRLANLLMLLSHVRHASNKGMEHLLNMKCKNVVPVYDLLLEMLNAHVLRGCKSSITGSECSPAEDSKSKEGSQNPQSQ

In assay [7] the target is Estrogen receptor (Homo sapiens) (UniProt P03372). Put plainly: qHTS assay to identify small molecule agonists of the estrogen receptor alpha (ER-alpha) signaling pathway in the presence of an antagonist (AID 1259383). Note: top concentration of the series differs between compounds; nearly all actives have a fitted effect of over 15% in size. Conditions: VM7Luc4E2 cells, ERE-luciferase, +ICI-182,780, 22 h; series mostly up to 92.4 µM. Summed up:
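Luciferase luminescence (ONE-Glo, 30min at room temperature) measured in VM7Luc4E2 cells after 22hr compound exposure at 15 concentrations, with 10.0nM ICI-182,780 final present; cells express endogenous ER-alpha and carry four EREs upstream of luciferase.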

The nature of assay [8]: qHTS assay to identify small molecule antagonists of the sonic hedgehog signaling (Shh) pathway (AID 1259369). Note: nearly all actives have a fitted effect of over 45% in size. Note: potency is the fitted concentration of half-maximal effect. Conditions: NIH/3T3 Gli1-Luc reporter, Shh antagonist, luminescence 24 h; series mostly up to 42.5 µM. Summed up: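 Luminescence readout: firefly Luc under Gli1 response element in 3T3Gli1-Luc cells (NIH/3T3 clone). Antagonist mode, stimulation by conditioned medium; compound exposure 24hr at 37 C, 5% CO2.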

Assay [9] addresses Estrogen receptor beta (Homo sapiens) (UniProt Q92731). Put plainly: qHTS assay to identify small molecule antagonists of the estrogen receptor beta (ER-beta) signaling pathway (AID 1259378; active = well fitted inhibition curve with a large enough effect in the signal ratio in the repeat runs, not every such curve was filed as active; the % refers to the signal ratio). Conditions: ER-beta-UAS-bla HEK293T, beta-lactamase FRET ratio, 16 h; series mostly up to 92.4 µM. Summed up:
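ER-beta-UAS-bla HEK293T cells in 2% charcoal-stripped FBS medium treated with compound plus 1nM final 17-beta-estradiol for 16 hr at 37C. Beta-lactamase reporter read by FRET substrate fluorescence after 2 hours at room temperature.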

Assay [10] addresses Androgen receptor (Homo sapiens) (UniProt P10275). Put plainly: qHTS assay to identify small molecule agonists of the androgen receptor (AR) signaling pathway in the presence of an antagonist (AID 1259381). Note: nearly all actives have a fitted effect of over 15% in size. The settings on record: MDA-kb2 MMTV-luciferase, AR agonist + nilutamide, 16 h; series mostly up to 42.5 µM. In short, it runs like this:
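Luciferase read-out (ONE-Glo, 30min room temperature) in MDA-kb2 MMTV-reporter cells; agonist mode run in presence of AR antagonist nilutamide, 3.0uM final. Compounds tested as 15-point series, 16hr exposure at 37C, 0% CO2.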
% is set by controls: 0 for no effect and ±100 for the full control effect.

Chain of Androgen receptor (Homo sapiens) (P10275 whole entry, looked up): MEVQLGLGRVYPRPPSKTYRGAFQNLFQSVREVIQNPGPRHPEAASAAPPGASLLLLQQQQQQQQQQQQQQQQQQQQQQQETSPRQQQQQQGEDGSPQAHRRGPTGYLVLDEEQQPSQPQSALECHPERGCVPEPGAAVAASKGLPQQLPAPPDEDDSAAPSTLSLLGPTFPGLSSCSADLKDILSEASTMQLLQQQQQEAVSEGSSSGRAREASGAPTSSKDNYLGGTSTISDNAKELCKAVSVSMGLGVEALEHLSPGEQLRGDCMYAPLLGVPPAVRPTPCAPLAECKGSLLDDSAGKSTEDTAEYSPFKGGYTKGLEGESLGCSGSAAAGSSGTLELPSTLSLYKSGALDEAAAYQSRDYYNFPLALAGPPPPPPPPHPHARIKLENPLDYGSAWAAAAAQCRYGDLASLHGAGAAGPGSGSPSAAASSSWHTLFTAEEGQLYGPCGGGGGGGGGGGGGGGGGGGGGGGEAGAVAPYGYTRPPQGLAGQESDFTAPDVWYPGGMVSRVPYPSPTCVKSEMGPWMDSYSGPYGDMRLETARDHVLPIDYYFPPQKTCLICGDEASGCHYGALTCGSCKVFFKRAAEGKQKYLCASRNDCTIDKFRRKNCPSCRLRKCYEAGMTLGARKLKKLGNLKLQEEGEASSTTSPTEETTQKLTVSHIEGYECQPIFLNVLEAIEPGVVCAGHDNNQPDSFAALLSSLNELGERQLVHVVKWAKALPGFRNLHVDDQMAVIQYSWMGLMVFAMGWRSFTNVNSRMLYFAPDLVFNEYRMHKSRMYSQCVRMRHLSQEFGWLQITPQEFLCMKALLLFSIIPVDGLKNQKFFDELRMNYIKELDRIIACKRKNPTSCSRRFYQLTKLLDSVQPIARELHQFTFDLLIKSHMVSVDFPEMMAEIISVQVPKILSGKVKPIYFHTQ
Chain of Estrogen receptor (Homo sapiens) (P03372 whole entry, looked up): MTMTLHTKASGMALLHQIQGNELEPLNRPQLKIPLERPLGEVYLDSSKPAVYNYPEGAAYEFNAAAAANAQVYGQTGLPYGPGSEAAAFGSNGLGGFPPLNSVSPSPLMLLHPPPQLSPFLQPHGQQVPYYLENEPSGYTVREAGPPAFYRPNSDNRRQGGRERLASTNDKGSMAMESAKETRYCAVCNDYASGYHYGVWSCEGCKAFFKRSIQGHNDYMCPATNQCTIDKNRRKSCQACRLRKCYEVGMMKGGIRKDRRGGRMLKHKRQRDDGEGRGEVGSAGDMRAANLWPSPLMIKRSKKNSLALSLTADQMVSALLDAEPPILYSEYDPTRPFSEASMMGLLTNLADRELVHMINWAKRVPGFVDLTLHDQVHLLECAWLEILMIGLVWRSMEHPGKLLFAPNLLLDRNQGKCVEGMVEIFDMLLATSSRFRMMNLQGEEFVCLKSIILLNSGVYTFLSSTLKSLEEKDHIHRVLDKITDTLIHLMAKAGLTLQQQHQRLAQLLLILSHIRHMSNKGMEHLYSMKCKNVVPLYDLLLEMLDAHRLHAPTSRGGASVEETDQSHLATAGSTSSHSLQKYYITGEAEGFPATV

Regarding `CC(=O)N(CC(O)CO)c1c(I)c(C(=O)NCCO)c(I)c(C(=O)NCC(O)CO)c1I` (centres undefined), the result in assay [1] and in assay [5] was inactive. Moreover, the Potency entry in [2], in [3] and in [4] was “inactive” in each case.

As for `CCO[Si](CCC1CCC2OC2C1)(OCC)OCC` (centres undefined), the outcome in assay [1], in [6] and in assay [5] was inactive. Moreover, the Potency result in assay [2], in [3] and in assay [7] was “inactive” throughout.

Regarding `N[C@H]1CN(c2c(F)cc3c(=O)c(C(=O)O)cn(C4C[C@H]4F)c3c2Cl)CC12CC2` (some centres undefined), the result in assay [1] and in assay [5] was inactive. The Potency entry in [8], in assay [2] and in [7] was “inactive” throughout.

With `COc1ccc(CCN(C)CCCC(C#N)(c2cc(OC)c(OC)c(OC)c2)C(C)C)cc1OC` (centres undefined), the compound was classed as inactive in assay [1], in [6] and in assay [5]. The Potency entry in assay [2], in assay [3] and in [4] was “inactive” each time.

On to `Cc1nc2c([nH]1)c(=O)n(C)c(=O)n2Cc1ccco1`, for which the compound was called inactive in assay [1], in assay [6] and in assay [9]. Besides, the Potency entry in assay [2], in assay [3], in assay [4] and in assay [7] was “inactive” each time.

For `CCCCCCCCCCCCCC=O`, in assay [8], the activity change, negative = inhibition is 13.4% [at 8.39 µM]. In addition, the activation in [6] is 5.64% [at 8.39 µM]; in assay [7] it was -0.924% [at 8.39 µM]. The activity, negative = inhibition in assay [9] was -23.6% [at 8.39 µM]. Moreover, the results for the activity change, negative = cytotoxicity in assay [2], in assay [3] and in assay [4] were -0.261% [at 8.39 µM], -3.43% [at 8.39 µM] and -3.46% [at 8.39 µM], respectively. Moreover, in assay [5], the cAMP activity change is 0.631% [at 8.39 µM].

As for `Cn1c(N)c(N=O)c(=O)n(C)c1=O`, in [1], the result was inactive. Further, the Potency entry in assay [8], in assay [2] and in assay [4] was “inactive” each time.

`OC(CCN1CCCCC1)(c1ccccc1)C1CC2C=CC1C2` (centres undefined): the compound was called inactive in assay [1]. In addition, the Potency in assay [8] is 16.8 µM (active). Also, the Potency entry in assay [4] and in [7] was “inactive” each time.

Turning to `COC(=O)[C@@H](N)Cc1ccc(O)c(O)c1`, the Potency result in assay [8], in assay [2], in assay [3] and in assay [10] was “inactive” each time. Besides, the result in assay [6], in [9] and in assay [5] was inactive.

As for `CN1N=C(C(N)=O)CCC1=O`, the outcome in assay [1] and in assay [5] was inactive. Also, the Potency entry in [2], in assay [3], in assay [10] and in assay [7] was “inactive” in each case.

For `O=C(O)CNC(=O)c1ccc([N+](=O)[O-])cc1`, the Potency entry in assay [8], in [2], in assay [3] and in [4] was “inactive” in each case. The outcome in [6] and in assay [9] was inactive.

On to `O=C(CCCN1CCC(O)(c2cccc(C(F)(F)F)c2)CC1)c1ccc(F)cc1`, for which the outcome in [1] and in assay [5] was inactive. Moreover, the Potency entry in [8] and in assay [2] was “inactive” throughout.

For the compound `Cc1[nH]c(=O)c(C#N)cc1-c1ccc2nccn2c1`, the compound was classed as inactive in [1] and in [5]. Also, the Potency result in [2], in [3] and in assay [4] was “inactive” each time.

Regarding `O=C(O)c1ccccc1OP(=O)(O)O`, the compound was classed as inactive in [1], in assay [6] and in [5]. For the same compound, the Potency entry in assay [2], in [3], in assay [4] and in assay [7] was “inactive” throughout.

Turning to `CCCC(=O)O[C@]1(C(=O)CO)CC[C@H]2[C@@H]3CCC4=CC(=O)CC[C@]4(C)[C@H]3[C@@H](O)C[C@@]21C`, the result in [1] and in assay [5] was inactive. Further, the Potency entry in assay [8], in assay [2] and in assay [4] was “inactive” each time.

On to `N[C@@H](C(=O)N[C@@H]1C(=O)N2C(C(=O)O)=C(Cl)CS[C@H]12)c1ccccc1`, for which the activity change in assay [1] is -0.56% [at 8.39 µM]. The activity change, negative = inhibition in assay [8] is -3.06% [at 8.39 µM]. In addition, the activity change, negative = cytotoxicity was -6.11% [at 8.39 µM] in assay [2] and 5.71% [at 8.39 µM] in assay [4]. Besides, the activation in assay [7] was 0.817% [at 8.39 µM]. For the same compound, the cAMP activity change in assay [5] is -1.5% [at 8.39 µM].

For `CCCCCCCCCCCC`, the compound was classed as inactive in assay [1] and in assay [5]. Further, the Potency entry in [2], in assay [3] and in assay [4] was “inactive” each time.

`Cc1cccn2c(=O)c(-c3nnn[nH]3)cnc12`: the activity change in [1] is 0.228% [at 18.9 µM]. In assay [6], the outcome was inactive. Also, the activity change, negative = cytotoxicity in [2] was 1.69% [at 19 µM]; in assay [4], -8.96% [at 19 µM]. Moreover, the activation in [7] is -1.22% [at 19 µM]. In addition, in assay [5], the cAMP activity change was -0.907% [at 18.9 µM].

For the compound `CCOC(=O)c1c(C)n(C)c2ccc(O)cc12`, the Potency entry in assay [8], in assay [2] and in assay [10] was “inactive” throughout. In addition, the result in assay [5] was inactive.

In the case of `N=C(N)c1ccc(OCCCOc2ccc(C(=N)N)cc2)cc1`, the Potency result in assay [8], in assay [2], in assay [4] and in [7] was “inactive” throughout. The outcome in [6], in assay [9] and in [5] was inactive.

For `CC(C)OC(=O)c1ccccc1`, the Potency entry in assay [8], in assay [2], in assay [4] and in assay [7] was “inactive” throughout. Besides, the result in assay [6], in assay [9] and in [5] was inactive.

As for `CCOC(C)(C)C`, the Potency entry in assay [8], in [2], in assay [3], in assay [4] and in assay [7] was “inactive” throughout. For the same compound, the compound was classed as inactive in assay [5].

Take `O=c1cc(CO)occ1O`: the Potency entry in assay [8], in [2], in assay [3], in assay [4] and in assay [7] was “inactive” in each case. Further, the result in assay [6] and in [5] was inactive.

In the case of `Cc1ccc(=O)n(-c2ccccc2)c1`, the result in assay [6] and in assay [5] was inactive. Besides, the Potency result in assay [2], in assay [3], in assay [4] and in [7] was “inactive” each time.

For `CN(C)CCCN1c2ccccc2CCc2ccc(Cl)cc21`, the Potency was 15.4 µM (active) and 11.9 µM (active) in assay [8]; 48.6 µM (active) and 33.5 µM (active) in assay [2]; 24.3 µM (active) and 21.1 µM (active) in [3]; 24.3 µM (active) and 18.8 µM (active) in assay [4]. For the same compound, the compound was called inactive in assay [5].

Consider `O=C(O)CN(CCOCCOCCN(CC(=O)O)CC(=O)O)CC(=O)O`, for which, in assay [8], the activity change, negative = inhibition is 23.6% [at 0.349 µM]. Also, in assay [6], the activation is -3.04% [at 0.348 µM]. Besides, the activity, negative = inhibition in [9] is -7.82% [at 0.349 µM]. In addition, in assay [2], the activity change, negative = cytotoxicity is 4.76% [at 0.35 µM]. Besides, the cAMP activity change in assay [5] is 3.85% [at 0.349 µM].

For the compound `NC(=O)c1ccc([N+](=O)[O-])cc1`, the Potency entry in [8], in assay [2] and in assay [4] was “inactive” throughout. Moreover, the result in [5] was inactive.

As to `O=Cc1cccc([N+](=O)[O-])c1`, the Potency result in assay [8], in assay [2], in assay [3], in assay [4] and in assay [7] was “inactive” in each case. Moreover, the outcome in [5] was inactive.
